Measured values reported in PMC13541613, “GHT-SELEX demonstrates unexpectedly high intrinsic sequence specificity and complex DNA binding of many human transcription factors”.

What follows are sequences tested against ZNF721 full-length (Homo sapiens, UniProt Q8TF20-2 1-923) (assay: HT-SELEX; 20 mM HEPES pH 7, 140 mM KCl, 5 mM NaCl, 1 mM K2HPO4, 2 mM MgSO4, 100 uM EGTA, ZnSO4, 0.1% Tween20; room temperature, 1 h; high values mean tight binding). Details: protein: ivt; tags: eGFP (N-terminal); dsDNA, one strand shown.
ZNF721 full-length, sequence (Q8TF20 other isoform, or with tags, fused parts or gaps): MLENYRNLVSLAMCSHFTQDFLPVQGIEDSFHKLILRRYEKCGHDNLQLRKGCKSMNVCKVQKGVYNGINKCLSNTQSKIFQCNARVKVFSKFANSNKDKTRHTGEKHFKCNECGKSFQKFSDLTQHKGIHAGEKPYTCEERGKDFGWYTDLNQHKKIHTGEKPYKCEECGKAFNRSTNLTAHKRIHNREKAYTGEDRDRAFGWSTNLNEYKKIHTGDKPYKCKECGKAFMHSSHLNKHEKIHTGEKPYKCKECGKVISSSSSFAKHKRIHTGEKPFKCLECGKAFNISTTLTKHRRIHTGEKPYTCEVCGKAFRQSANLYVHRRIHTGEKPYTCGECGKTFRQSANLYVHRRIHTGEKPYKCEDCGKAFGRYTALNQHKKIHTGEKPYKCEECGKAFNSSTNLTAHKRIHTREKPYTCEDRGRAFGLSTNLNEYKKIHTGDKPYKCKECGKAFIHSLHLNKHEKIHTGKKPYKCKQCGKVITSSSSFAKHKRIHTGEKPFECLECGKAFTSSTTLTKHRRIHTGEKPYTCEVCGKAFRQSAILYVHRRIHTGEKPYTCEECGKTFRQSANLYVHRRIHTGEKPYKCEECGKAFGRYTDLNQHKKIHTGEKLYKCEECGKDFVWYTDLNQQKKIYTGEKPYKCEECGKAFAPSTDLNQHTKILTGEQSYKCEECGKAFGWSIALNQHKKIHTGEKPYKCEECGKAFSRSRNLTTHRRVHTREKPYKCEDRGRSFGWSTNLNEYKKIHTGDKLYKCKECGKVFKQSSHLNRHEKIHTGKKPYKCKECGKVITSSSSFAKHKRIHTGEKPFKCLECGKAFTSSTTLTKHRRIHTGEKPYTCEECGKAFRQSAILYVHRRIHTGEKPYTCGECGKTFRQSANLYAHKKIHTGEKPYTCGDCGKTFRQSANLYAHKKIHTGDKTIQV
Procedure, shortened: (§1)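 In HEPES/KCl low-stringency buffer with Tween20, a bead-immobilised tagged transcription factor (full-length or DNA-binding-domain fragment, from HEK293 lysate or cell-free extract) was incubated with a randomized 40-base DNA library for 1 h at room temperature. DNA retained after washing was heat-eluted, amplified by PCR over successive cycles and Illumina-sequenced, giving ~3 million 60 bp reads per sample. The reported binding signal, a relative k-mer count in those selected reads, rises with tighter binding.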
ACAGCGTCTC showed a binding signal of 0.212 relative 10-mer count. With AAGCAGCGTC the binding signal was 0.112 relative 10-mer count. Sequence CAGCATGCCC has a binding signal of 0.121 relative 10-mer count. Work on CCCTGTTTTC yielded a binding signal of 0.162 relative 10-mer count. CAGTGTTACC gave a binding signal of 0.128 relative 10-mer count. With ACGCTGTTTC the binding signal was 0.13 relative 10-mer count. AAAGGAACAG gave a binding signal of 0.113 relative 10-mer count. With AAAAACAGGG the binding signal was 0.283 relative 10-mer count. AACAGCGTAT was tested, and the binding signal was 0.225 relative 10-mer count. For CAAAGCAGCG, the binding signal was 0.114 relative 10-mer count. Sequence AAAACAGTAC has a binding signal of 0.126 relative 10-mer count. Sequence ACGAAAACAG has a binding signal of 0.106 relative 10-mer count. Sequence AAAACTAGCA has a binding signal of 0.127 relative 10-mer count. Work on AGACACTGCT yielded a binding signal of 0.109 relative 10-mer count. Work on AAAACAGGGG yielded a binding signal of 0.112 relative 10-mer count. With CAGGGTTGCC the binding signal was 0.155 relative 10-mer count. AAACAGGATA showed a binding signal of 0.111 relative 10-mer count. For AACAAAGCAG, the binding signal was 0.243 relative 10-mer count. AACAGAGTAC was tested, and the binding signal was 0.127 relative 10-mer count. With AAACAGCATC the binding signal was 0.208 relative 10-mer count. Work on AACAGCATAT yielded a binding signal of 0.118 relative 10-mer count. For AAAAACAGAA, the binding signal was 0.108 relative 10-mer count. In the case of AAAAGAACAG, the binding signal is reported as 0.113 relative 10-mer count. Sequence AAACGCTGTT has a binding signal of 0.236 relative 10-mer count. With CAAAGCAGTG the binding signal was 0.119 relative 10-mer count. Work on ACAGCGTATC yielded a binding signal of 0.232 relative 10-mer count. With AAACAAACAG the binding signal was 0.143 relative 10-mer count. With AACAGCATCC the binding signal was 0.117 relative 10-mer count. Sequence CGCTGTTTTA has a binding signal of 0.126 relative 10-mer count. AAAAACAGCG was tested, and the binding signal was 0.589 relative 10-mer count. AAGCAGTGTA gave a binding signal of 0.142 relative 10-mer count. With AAGAAAACAG the binding signal was 0.177 relative 10-mer count. In the case of AACACTGCTT, the binding signal is reported as 0.388 relative 10-mer count. In the case of AACAGCATGC, the binding signal is reported as 0.113 relative 10-mer count. In the case of AAAAAGCAGG, the binding signal is reported as 0.195 relative 10-mer count. AGAGTACCCA was tested, and the binding signal was 0.112 relative 10-mer count. For AACCCTGCTT, the binding signal was 0.197 relative 10-mer count. In the case of GAGACACTGC, the binding signal is reported as 0.113 relative 10-mer count. Work on CAAAAAACAG yielded a binding signal of 0.386 relative 10-mer count. CAGCATGACC gave a binding signal of 0.229 relative 10-mer count.

These sequences were tested against ZNF721 DBD2 (Homo sapiens, UniProt Q8TF20-2 395-923) in the same assay as above. Details: protein: ivt; tags: eGFP (N-terminal); dsDNA, one strand shown.
ZNF721 DBD2, sequence (Q8TF20 383-911): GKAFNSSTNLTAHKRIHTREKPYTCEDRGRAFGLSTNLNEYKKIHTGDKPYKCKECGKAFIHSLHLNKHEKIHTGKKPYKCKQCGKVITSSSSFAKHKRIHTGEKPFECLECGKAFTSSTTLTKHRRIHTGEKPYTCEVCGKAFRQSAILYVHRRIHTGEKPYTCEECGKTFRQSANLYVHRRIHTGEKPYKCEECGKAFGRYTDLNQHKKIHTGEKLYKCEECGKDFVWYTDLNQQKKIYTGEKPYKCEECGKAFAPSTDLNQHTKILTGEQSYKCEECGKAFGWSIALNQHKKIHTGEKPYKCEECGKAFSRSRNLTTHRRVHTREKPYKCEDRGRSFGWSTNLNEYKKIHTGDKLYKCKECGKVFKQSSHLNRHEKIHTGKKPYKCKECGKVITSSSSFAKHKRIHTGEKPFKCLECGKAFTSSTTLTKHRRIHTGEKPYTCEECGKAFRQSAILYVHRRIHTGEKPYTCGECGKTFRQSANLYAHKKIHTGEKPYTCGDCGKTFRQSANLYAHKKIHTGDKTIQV
Procedure, shortened: as §1
For ACAGCGTCTC, the binding signal was 0.344 relative 10-mer count. With AAGCAGCGTC the binding signal was 0.133 relative 10-mer count. Sequence CAGCATGCCC has a binding signal of 0.244 relative 10-mer count. Sequence CCCTGTTTTC has a binding signal of 0.186 relative 10-mer count. CAGTGTTACC gave a binding signal of 0.259 relative 10-mer count. ACGCTGTTTC showed a binding signal of 0.199 relative 10-mer count. For AAAGGAACAG, the binding signal was 0.0545 relative 10-mer count. For AAAAACAGGG, the binding signal was 0.337 relative 10-mer count. AACAGCGTAT gave a binding signal of 0.366 relative 10-mer count. CAAAGCAGCG showed a binding signal of 0.158 relative 10-mer count. AAAACAGTAC gave a binding signal of 0.166 relative 10-mer count. ACGAAAACAG gave a binding signal of 0.149 relative 10-mer count. With AAAACTAGCA the binding signal was 0.173 relative 10-mer count. In the case of AGACACTGCT, the binding signal is reported as 0.127 relative 10-mer count. Sequence AAAACAGGGG has a binding signal of 0.145 relative 10-mer count. With CAGGGTTGCC the binding signal was 0.49 relative 10-mer count. For AAACAGGATA, the binding signal was 0.121 relative 10-mer count. AACAAAGCAG showed a binding signal of 0.29 relative 10-mer count. With AACAGAGTAC the binding signal was 0.166 relative 10-mer count. AAACAGCATC showed a binding signal of 0.21 relative 10-mer count. Sequence AACAGCATAT has a binding signal of 0.181 relative 10-mer count. In the case of AAAAACAGAA, the binding signal is reported as 0.0718 relative 10-mer count. AAAAGAACAG gave a binding signal of 0.0777 relative 10-mer count. In the case of AAACGCTGTT, the binding signal is reported as 0.44 relative 10-mer count. CAAAGCAGTG was tested, and the binding signal was 0.198 relative 10-mer count. With ACAGCGTATC the binding signal was 0.371 relative 10-mer count. In the case of AAACAAACAG, the binding signal is reported as 0.0858 relative 10-mer count. Sequence AACAGCATCC has a binding signal of 0.1 relative 10-mer count. CGCTGTTTTA gave a binding signal of 0.174 relative 10-mer count. AAAAACAGCG gave a binding signal of 0.668 relative 10-mer count. With AAGCAGTGTA the binding signal was 0.18 relative 10-mer count. Work on AAGAAAACAG yielded a binding signal of 0.222 relative 10-mer count. In the case of AACACTGCTT, the binding signal is reported as 0.495 relative 10-mer count. For AACAGCATGC, the binding signal was 0.163 relative 10-mer count. AAAAAGCAGG was tested, and the binding signal was 0.172 relative 10-mer count. AGAGTACCCA was tested, and the binding signal was 0.123 relative 10-mer count. With AACCCTGCTT the binding signal was 0.258 relative 10-mer count. GAGACACTGC gave a binding signal of 0.128 relative 10-mer count. CAAAAAACAG showed a binding signal of 0.495 relative 10-mer count. CAGCATGACC was tested, and the binding signal was 0.437 relative 10-mer count.
